# ClpP mod – qHTS Assay for Activators of ClpP | Potency, µM (doses to about 57.5 µM), inactives show top-dose activity change, negative = active | purified B. subtilis ClpP, FRET peptide cleavage, 20 min | hit rate 1.9% among 340,000 | AID 651965, 2013; active = well fitted falling curve with a large enough effect; inconclusive = small, poorly fitted or top-dose-only effect; inactive = no such curve, though single readings can be large or run the other way; also: potency is read from the fitted curve at half-maximal effect; the source files actives as falling curves though it sought activators and does not explain the sign; nearly all actives have a fitted effect of over 65% in size
#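 Purified B. subtilis ClpP, 10 microg/mL final in Tris/HCl pH8 with KCl, BSA, glycerol and Tween-20, cleaved an Abz/nitrotyrosine-quenched decapeptide. Fluorescence (ex 320, em 430) was read at 0 and 20 min at room temperature. Delta was normalized to 5.8 microM ADEP and DMSO/no-enzyme controls.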
# IL-1B inflam inh – qHTS for Inhibitors of Inflammasome Signaling: IL-1-beta AlphaLISA Primary Screen; THP-1 LPS/ATP IL-1B secretion, AlphaLISA, 16 h; stronger effect = lower value; activity change, % at 57.5 µM; hit rate 4.7% among 360,000; AID 743279, 2014; in the data active = activity change below about -50%; inconclusive = mostly about -30% to -49%; also: % is scaled to controls: 0 for no effect and ±100 for the full control effect
#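 THP-1 cells pretreated 1 hr with compounds (up to 57.5 uM final), then stimulated with LPS (250 ng/mL final) plus ATP (1.25 mM final); secreted IL-1B measured by AlphaLISA after 16 hr, decreased signal indicating inhibition.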
# DRD3 agonist – qHTS of D3 Dopamine Receptor Agonist: qHTS; D(3) dopamine receptor (Homo sapiens), P35462; D3R DiscoveRx beta-arrestin cells, luminescence, 90 min; max activation, %; hit rate 0.58% among 410,000; AID 652048, 2013; in the data active = max activation above about 30%; also: 0% is about no effect
# Target sequence (P35462 whole entry, looked up): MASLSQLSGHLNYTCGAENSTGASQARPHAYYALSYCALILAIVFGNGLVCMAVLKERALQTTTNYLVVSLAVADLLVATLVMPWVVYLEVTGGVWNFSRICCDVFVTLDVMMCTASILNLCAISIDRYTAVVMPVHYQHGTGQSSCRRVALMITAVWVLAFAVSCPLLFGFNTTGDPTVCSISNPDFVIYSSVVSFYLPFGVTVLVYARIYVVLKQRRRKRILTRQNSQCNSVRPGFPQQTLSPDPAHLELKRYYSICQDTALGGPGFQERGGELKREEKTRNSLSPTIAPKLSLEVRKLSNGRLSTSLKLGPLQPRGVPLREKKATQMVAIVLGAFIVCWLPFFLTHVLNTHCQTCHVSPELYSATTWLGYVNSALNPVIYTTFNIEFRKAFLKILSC
#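 Cells at 1500/well, incubated overnight, then treated with pinned compounds (dopamine as control) for 90 min at 37 degrees C. DiscoveRx reagent added for 30 - 60 minutes at room temperature; luminescence read.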
# DRD3 antagonist – qHTS of D3 Dopamine Receptor Antagonist: qHTS; max response, negative = inhibition, %; D3R cells, DiscoveRx beta-arrestin luminescence, antagonist mode; stronger effect = lower value; D(3) dopamine receptor (Homo sapiens), P35462; hit rate 2.5% among 360,000; AID 652054, 2013; in the data active = max response below about -50%; inconclusive = no clear call, values can overlap the other calls; also: % is scaled to controls: 0 for no effect and ±100 for the full control effect
#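 Cells expressing the human receptor were seeded at 1500 cells/well, incubated overnight at 37 degrees C in 5% CO2, then exposed to library compounds with dopamine controls for 90 minutes at 37 degrees C before luminescent detection.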
# TDP1 cell CPT – qHTS for Inhibitors of human tyrosyl-DNA phosphodiesterase 1 (TDP1): qHTS in cells in presence of CPT; chicken DT40 Tdp1-/-;hTDP1 cells + 20 nM CPT, ATP luminescence, 48 h; Potency, µM (highest dose often 46.2 µM), without a hit: at the top dose activity change, negative = growth inhibition, actives largely listed as inhibitors; hit rate 12% among 420,000; AID 686979, 2013; also: potency is read from the fitted curve at half-maximal effect; % is scaled to controls: 0 for no effect and ±100 for the full control effect; nearly all actives have a fitted effect of over 55% in size
#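 Chicken DT40 Tdp1-/- cells complemented with human TDP1, 400 cells/well, exposed to compounds plus 20 nM camptothecin for at least 48 h at 37 C; viability read as ATP content by CellTiter-Glo luminescence.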
# DT40 TDP1 no CPT – qHTS for Inhibitors of human tyrosyl-DNA phosphodiesterase 1 (TDP1): qHTS in cells in absence of CPT; Potency, µM (highest dose often 46.2 µM), for inactives: top-dose activity change, negative = growth inhibition, usual class: inhibitors; DT40 Tdp1-/- hTDP1 cells, no CPT, ATP luminescence, 48 h; hit rate 15% among 420,000; also: potency is read from the fitted curve at half-maximal effect; % is scaled to controls: 0 for no effect and ±100 for the full control effect; nearly all actives have a fitted effect of over 55% in size
#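 Seeded 400 DT40-hTDP1 cells/well (vehicle DMSO, no 20 nM CPT); pinned compounds; ≥48 hr at 37 °C; CellTiter-Glo luminescence as viability measure.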
# Numbers without * were called inactive; u = inconclusive; x = not tested or not shown; [ ] = another dose, or the depositor's remark. Shown are actives, neighbours in structure and some others; about 21% of the full set was active somewhere. Unless noted, calls follow the shape of the dose curve; as a rule, active = well fitted inhibition curve with a large enough effect; inconclusive = small, poorly fitted or top-dose-only effect; inactive = flat fitted curve, though single readings scatter.
SMILES,ClpP mod,IL-1B inflam inh,DRD3 agonist,DRD3 antagonist,TDP1 cell CPT,DT40 TDP1 no CPT
CC[C@H]1CN2CCC1C[C@@H]2[C@@H](O)c1ccnc2ccc(OC)cc12 (stereo partly specified),5%,2,-78,-63*,u,u
CN1C2CCC1CC(OC(=O)c1cccc(O)c1)C2 (stereo unspecified),0%,0,-12,-6,10%,-6%
O=c1c2cc(N3CCOCC3)ccc2[nH]c(=S)n1Cc1ccc(Cl)cc1,11%,0,1,-1,21µM*,15µM*
O=C(Nc1ccc(F)cc1F)c1cccnc1Oc1cccc(C(F)(F)F)c1,69%,-3,2,-11,16%,5%
CC(=O)OC(C)(C)/C=C/C(=O)C(C)(O)C1C(O)CC2(C)C3CC=C4C(CC(O)C(=O)C4(C)C)C3(C)C(=O)CC12C (stereo unspecified),1%,-99*,4,18,0.026µM*,0.016µM*
C/C(O)=C1\C(=O)[C@@H]2[C@H]3c4c[nH]c5cccc(c45)C[C@H]3C(C)(C)N2C1=O,x,x,x,x,10µM*,8.3µM*
CCN1C[C@@]2(COC)C3[C@@H](OC)C4[C@@H]1[C@@]3(C1C[C@@]3(O)[C@H](OC(=O)c5ccccc5)C1[C@]4(OC(C)=O)[C@@H](O)[C@@H]3OC)[C@@H](OC)C[C@H]2O (stereo partly specified),x,x,x,x,-4%,16%
CC[C@H](C)[C@H](NC(=O)[C@@H]1CCCN1C(=O)[C@H](CCC(=O)O)NC(=O)[C@@H](NC(=O)[C@H](Cc1ccccc1)NC(=O)[C@@H]1CCCN1C(=O)[C@@H](N)Cc1ccc(O)cc1)C(C)C)C(=O)O,x,x,x,x,-1%[4.12 µM],5%[4.12 µM]
CCCCCN1C(=O)c2ccccc2[C@@]2(C(=O)OCC)Cc3cc(OC)ccc3[C@@H]12,1%,x,3,0,7.3µM*,4.6µM*
COc1ccc2c3c1OC1C(=O)CC[C@@]4(O)[C@@H](C2)N(CC2CC2)CC[C@]314 (stereo partly specified),-24%,-17,5,-2,5%,-19%
CC1(C)CC(CCNCc2ccc3c(c2)OCO3)(Cc2ccccc2)CCO1 (stereo unspecified),x,-96*,-11,-24,u,18µM*
COc1ccc(S(=O)(=O)N2c3ccc(F)cc3CCC2C)cc1 (stereo unspecified),0%,53,-11,-6,0.92µM*,0.58µM*
COc1ccc(/C=C/C(=O)N2CC3C[C@@H](C2)Cn2c3cccc2=O)cc1OC,x,x,x,x,17%[9.04 µM],-4%[9.04 µM]
Cc1ccc(N2CC(C(=O)Nc3cc(S(=O)(=O)N4CCCCC4)ccc3C)CC2=O)cc1 (stereo unspecified),-4%,-20,-12,-21,u,5.8µM*
CC(=O)CC(c1ccccc1[N+](=O)[O-])c1c(O)c2ccccc2oc1=O (stereo unspecified),x,33,2,2,-6%,-23%
COc1cc(/C=C/[N+](=O)[O-])ccc1O,-3%,-65*,14,42,8.2µM*,9.2µM*
CCCCn1c(O)c(C(CC)=Nc2ccc(OC)cc2OC)c(=O)[nH]c1=O,-2%,-9,-1,32,u,u
CCN1C(=O)c2ccccc2Sc2ccc(C(=O)N3CCC4(CC3)OCCO4)cc21,0%,36,2,-1,u,13µM*
COc1ccc(CCn2c(O)c(C=Nc3cccc(F)c3)c(=O)[nH]c2=O)cc1OC,x,18,11,20,u,-26%
Oc1ccc2c3c1O[C@H]1[C@@H](O)CC[C@@]4(O)[C@@H](C2)N(CC2CCC2)CC[C@]314,1%,-3,4,10,3%,0%
C=C1C2C[C@]3(C4CC5[C@@]6(C)CC[C@H](O)[C@@]5(C3CC2=O)C4[N+]([O-])(CC)C6)[C@@H]1O (stereo partly specified),x,x,x,x,12%[9.04 µM],-8%[9.04 µM]
O=c1cccc2n1C[C@H]1C[C@@H]2CN2CCCC[C@@H]12,x,-6,5,12,1%,-9%
CCN(CC)C(=O)[C@@H]1C=C2c3cccc4[nH]cc(c34)C[C@H]2N(C)C1,x,x,51*,x,40µM*,40µM*

# Source: PubChem BioAssay (National Center for Advancing Translational Sciences (NCATS))
